Records with an inconclusive call do not appear. The source made the active and inactive calls. Calls come from the whole dose curve; as a rule, active = well fitted cell-killing curve with a large enough effect; inconclusive = small, poorly fitted or top-dose-only effect, or effect the other way; inactive = flat fitted curve, though single readings scatter. *1 amine or outer side, *2 acyl side, *3 side chain or, on linkers, in order; H or OH if unused. Where a SMILES comes first, the peptide text is derived from it. [ ]: non-standard residue; d: D form. X13 = O=C(C(CC(O)CO)O[*:1])[*:2]; NMeV = CN[CH](C(=O)O)C(C)C; NMeA = CN[CH](C)C(=O)O; βAla = NCCC(=O)O
Key:
Experiment in all cases: Primary qHTS to identify gynecologic anti-cancer compounds using libraries of approved drugs and bioactive compounds (AID 1345084); note: nearly all actives have a fitted effect of over 55% in size
[1] = tested on: C33A; settings: Gynecologic cancer cell panel viability, ATPlite luminescence, 48 h; series mostly up to 57.5 µM
In short: (§1)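 Five-concentration response, 48 h; readout is ATP-driven luciferase luminescence.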

[2] = tested on: CAOV3; settings: Gynecologic cancer cell panel viability, ATPlite luminescence, 48 h; series mostly up to 57.5 µM
In short: as §1

[3] = tested on: CASKI; settings: Gynecologic cancer cell panel viability, ATPlite luminescence, 48 h; series mostly up to 57.5 µM
In short: as §1

[4] = tested on: Es-2; settings: Gynecologic cancer cell panel viability, ATPlite luminescence, 48 h; series mostly up to 57.5 µM
In short: as §1

[5] = tested on: HeLa; settings: Gynecologic cancer cell panel viability, ATPlite luminescence, 48 h; series mostly up to 57.5 µM
In short: as §1

[6] = tested on: Hek293T; settings: Gynecologic cancer cell panel viability, ATPlite luminescence, 48 h, control line for the selectivity index; series mostly up to 57.5 µM
In short: as §1

[7] = tested on: JEG-3; settings: Gynecologic cancer cell panel viability, ATPlite luminescence, 48 h; series mostly up to 57.5 µM
In short: as §1

[8] = tested on: OV90; settings: Gynecologic cancer cell panel viability, ATPlite luminescence, 48 h; series mostly up to 57.5 µM
In short: as §1

[9] = tested on: PA-1; settings: Gynecologic cancer cell panel viability, ATPlite luminescence, 48 h; series mostly up to 57.5 µM
In short: as §1

[10] = tested on: SKOV3; settings: Gynecologic cancer cell panel viability, ATPlite luminescence, 48 h; series mostly up to 57.5 µM
In short: as §1

[11] = tested on: Tov-21-G; settings: Gynecologic cancer cell panel viability, ATPlite luminescence, 48 h; series mostly up to 57.5 µM
In short: as §1

[12] = tested on: Tov112D; settings: Gynecologic cancer cell panel viability, ATPlite luminescence, 48 h; series mostly up to 57.5 µM
In short: as §1
% is set by controls: 0 for no effect and ±100 for the full control effect.

CC1(C)CC=C(C#Cc2ccccc2)c2cc(/C=C/c3ccc(C(=O)O)cc3)ccc21
inactive: Potency [1] | Potency [2] | outcome [3] | Potency [4] | Potency [5] | Potency [6] | Potency [7] | Potency [8] | Potency [9] | Potency [10] | Potency [11] | Potency [12]

N[C@@H](CCNCc1ccc(Cl)cc1)C(=O)N1CCCCC1
inactive: Potency [1] | Potency [2] | outcome [3] | Potency [4] | Potency [5] | Potency [6] | Potency [7] | Potency [8] | Potency [9] | Potency [10] | Potency [11] | Potency [12]

CC(C)=CCC(O)[C@](C)(O)C1[C@H](O)C[C@@]2(C)C3CC=C4C(C[C@H](O)[C@@H](O[C@@H]5O[C@H](CO)[C@@H](O)[C@H](O)[C@H]5O)C4(C)C)[C@]3(C)C(=O)C[C@]12C (some centres undefined)
inactive: Potency [1] | Potency [2] | outcome [3] | Potency [4] | Potency [5] | Potency [6] | Potency [7] | Potency [8] | Potency [9] | Potency [10] | Potency [11] | Potency [12]

C=C(COC(=O)C(C)C)C1Oc2cc(C(C)=O)ccc2C1OC(=O)C(C)C (centres undefined)
inactive: Potency [1] | Potency [2] | outcome [3] | Potency [4] | Potency [5] | Potency [6] | Potency [7] | Potency [8] | Potency [9] | Potency [10] | Potency [11] | Potency [12]

CC(=O)c1c(C)cccc1O[C@@H]1O[C@H](CO)[C@@H](O)[C@H](O)[C@H]1O
inactive: Potency [1] | Potency [2] | outcome [3] | Potency [4] | Potency [5] | Potency [6] | Potency [7] | Potency [8] | Potency [9] | Potency [10] | Potency [11] | Potency [12]

CN(C)c1ccc(C2O[C@@H](c3ccccc3)C[C@H](c3ccccc3)O2)cc1 (some centres undefined)
inactive: Potency [1] | Potency [2] | outcome [3] | Potency [4] | Potency [5] | Potency [6] | Potency [7] | Potency [8] | Potency [9] | Potency [10] | Potency [11] | Potency [12]

CC1CC(=O)[C@]2(O)C(C(=O)OCCc3ccc(O)cc3)=CO[C@@H](O[C@@H]3O[C@H](CO)[C@@H](O)[C@H](O)[C@H]3O)[C@H]12 (some centres undefined)
inactive: Potency [1] | Potency [2] | outcome [3] | Potency [4] | Potency [5] | Potency [6] | Potency [7] | Potency [8] | Potency [9] | Potency [10] | Potency [11] | Potency [12]

C=CCC1=C[C@]2(OC)[C@H](C)[C@@H](c3ccc(OC)c(OC)c3)O[C@]2(OC)CC1=O
inactive: Potency [1] | Potency [2] | outcome [3] | Potency [4] | Potency [5] | Potency [6] | Potency [7] | Potency [8] | Potency [9] | Potency [10] | Potency [11] | Potency [12]

OC[C@@]1(O)CO[C@@H](OC[C@H]2O[C@@H](Oc3ccccc3)[C@H](O)[C@@H](O)[C@@H]2O)[C@@H]1O
inactive: Potency [1] | Potency [2] | outcome [3] | Potency [4] | Potency [5] | Potency [6] | Potency [7] | Potency [8] | Potency [9] | Potency [10] | Potency [11] | Potency [12]

CSCC1OC(n2cnc3c(=O)[nH]cnc32)C(O)C1O (centres undefined)
inactive: Potency [1] | Potency [2] | outcome [3] | Potency [4] | Potency [5] | Potency [6] | Potency [7] | Potency [8] | Potency [9] | Potency [10] | Potency [11] | Potency [12]

CC(=O)NC1C(OC2CCC3(C)C(CCC4(C)C3CC=C3C5CC(C)(C)CCC5(C(=O)O)C(O)CC34C)C2(C)C)OC(CO)C(O)C1O (centres undefined)
inactive: Potency [1] | Potency [2] | outcome [3] | Potency [4] | Potency [5] | Potency [6] | Potency [7] | Potency [8] | Potency [9] | Potency [10] | Potency [11] | Potency [12]

CC12CC34CC(O)C5C(CO)(CO)CC(=O)CC5(C)C3CC1C2C4 (centres undefined)
inactive: Potency [1] | Potency [2] | outcome [3] | Potency [4] | Potency [5] | Potency [6] | Potency [7] | Potency [8] | Potency [9] | Potency [10] | Potency [11] | Potency [12]

CCC(C)C1NC(=O)C2CCCN2C(=O)C(CC(O)CO)OC(=O)CCNC(=O)C(C)N(C)C(=O)C(C(C)C)N(C)C1=O (centres undefined) (cyclo([X13]PI[NMeV][NMeA][βAla]); configuration not given here)
inactive: Potency [1] | Potency [2] | outcome [3] | Potency [4] | Potency [5] | Potency [6] | Potency [7] | Potency [8] | Potency [9] | Potency [10] | Potency [11] | Potency [12]

CC(C)=CC[C@H]1O[C@]2(O)C([C@H]3CCC4[C@@]5(C)CC[C@H](O[C@@H]6O[C@H](CO)[C@H](O)[C@H](O[C@@H]7O[C@H](CO)[C@@H](O)[C@H](O)[C@H]7O)[C@H]6O[C@@H]6O[C@@H](C)[C@H](O)[C@@H](O)[C@H]6O)C(C)(C)C5CC[C@@]4(C)[C@]3(C)[C@H]2O)[C@@]1(C)O (some centres undefined)
inactive: activity change, negative = cytotoxicity [1] 1.02% [at 11.6 µM] | activity change, negative = cytotoxicity [2] 7.68% [at 11.6 µM] | activity change, negative = cytotoxicity [3] -0.575% [at 11.6 µM] | activity change, negative = cytotoxicity [4] -1.48% [at 11.6 µM] | activity change, negative = cytotoxicity [5] -4.09% [at 11.6 µM] | activity change, negative = cytotoxicity [6] 0.87% [at 11.6 µM] | activity change, negative = cytotoxicity [7] 13.4% [at 11.6 µM] | activity change, negative = cytotoxicity [8] -2.06% [at 11.6 µM] | activity change, negative = cytotoxicity [9] 0.425% [at 11.6 µM] | activity change, negative = cytotoxicity [10] 28% [at 11.6 µM] | activity change, negative = cytotoxicity [11] -2.04% [at 11.6 µM] | activity change, negative = cytotoxicity [12] 6.89% [at 11.6 µM]

COc1ccc(-n2c(=O)[nH]c3cc(C(=O)NCc4ccc(Cl)cc4)sc3c2=O)nc1OC
inactive: Potency [1] | Potency [2] | outcome [3] | Potency [4] | Potency [5] | Potency [6] | Potency [7] | Potency [8] | Potency [9] | Potency [10] | Potency [11] | Potency [12]

N#CC1C(=O)N=C(c2cc(Cl)ccc2O)C=C1c1cc(OCc2ccccc2)cc(OCc2ccccc2)c1 (centres undefined)
inactive: Potency [1] | Potency [2] | outcome [3] | Potency [4] | Potency [5] | Potency [6] | Potency [7] | Potency [8] | Potency [9] | Potency [10] | Potency [11] | Potency [12]

O=C(OCc1ccccc1O[C@@H]1O[C@H](CO)[C@@H](O)[C@H](O)[C@H]1O)C1(O)C=CCCC1O (some centres undefined)
inactive: Potency [1] | Potency [2] | outcome [3] | Potency [4] | Potency [5] | Potency [6] | Potency [7] | Potency [8] | Potency [9] | Potency [10] | Potency [11] | Potency [12]

COc1cc(/C=C/C(=O)O[C@@H]2C[C@](O)(C(=O)O)C[C@@H](O)[C@H]2O)ccc1O
inactive: Potency [1] | Potency [2] | outcome [3] | Potency [4] | Potency [5] | Potency [6] | Potency [7] | Potency [8] | Potency [9] | Potency [10] | Potency [11] | Potency [12]

CN1C(=O)N(c2cc(Cl)cc(Cl)c2)C(=O)[C@@]1(C)Cc1ccc(Br)cc1
inactive: Potency [1] | Potency [2] | outcome [3] | Potency [4] | Potency [5] | Potency [6] | Potency [7] | Potency [8] | Potency [9] | Potency [10] | Potency [11] | Potency [12]

CCOc1nc2c(N)ncnc2n1CC
inactive: Potency [1] | Potency [2] | outcome [3] | Potency [4] | Potency [5] | Potency [6] | Potency [7] | Potency [8] | Potency [9] | Potency [10] | Potency [11] | Potency [12]

Cc1noc2c1-c1ccccc1C(c1ccc(Cl)cc1)=N[C@H]2CC(N)=O
inactive: Potency [1] | Potency [2] | outcome [3] | Potency [4] | Potency [5] | Potency [6] | Potency [7] | Potency [8] | Potency [9] | Potency [10] | Potency [11] | Potency [12]

C=C1CC[C@]2(C(=O)O[C@@H]3O[C@H](CO)[C@@H](O)[C@H](O)[C@H]3O)CC[C@]3(C)C(=CCC4[C@@]5(C)C[C@H](O)[C@@H](O[C@@H]6O[C@H](C(=O)O)[C@@H](O)[C@H](O)[C@H]6O)[C@](C)(C=O)C5CC[C@]43C)C2C1 (some centres undefined)
inactive: activity change, negative = cytotoxicity [1] 1.71% [at 11.6 µM] | activity change, negative = cytotoxicity [2] -2.86% [at 11.6 µM] | activity change, negative = cytotoxicity [3] -3.95% [at 11.6 µM] | activity change, negative = cytotoxicity [4] 1.14% [at 11.6 µM] | activity change, negative = cytotoxicity [5] 4.56% [at 11.6 µM] | activity change, negative = cytotoxicity [6] 2.33% [at 11.6 µM] | activity change, negative = cytotoxicity [7] -0.564% [at 11.6 µM] | activity change, negative = cytotoxicity [8] 2.48% [at 11.6 µM] | activity change, negative = cytotoxicity [9] 8.86% [at 11.6 µM] | activity change, negative = cytotoxicity [10] -9% [at 11.6 µM] | activity change, negative = cytotoxicity [11] 6.07% [at 11.6 µM] | activity change, negative = cytotoxicity [12] 5.76% [at 11.6 µM]

COc1cc(Nc2nc3ccccc3nc2NS(=O)(=O)c2cccc(NC(=O)c3ccc(C)c(OC)c3)c2)cc(OC)c1
inactive: Potency [1] | Potency [2] | outcome [3] | Potency [4] | Potency [5] | Potency [6] | Potency [7] | Potency [8] | Potency [9] | Potency [10] | Potency [11] | Potency [12]

C/C(=C\CCC1(C)C2CC3C(C2)C31C)C(=O)O (centres undefined)
inactive: Potency [1] | Potency [2] | outcome [3] | Potency [4] | Potency [5] | Potency [6] | Potency [7] | Potency [8] | Potency [9] | Potency [10] | Potency [11] | Potency [12]

CCC[C@H](N[C@@H](C)C(=O)N1[C@H](C(=O)O)C[C@@H]2CCCC[C@@H]21)C(=O)O
inactive: Potency [1] | Potency [2] | outcome [3] | Potency [4] | Potency [5] | Potency [6] | Potency [7] | Potency [8] | Potency [9] | Potency [10] | Potency [11] | Potency [12]

CC1(C)[C@H]2C[C@H](C/C=C\CCCC(=O)O)[C@@H](NC(=O)c3csc4ccc(O)cc34)[C@@H]1C2
inactive: Potency [1] | Potency [2] | outcome [3] | Potency [4] | Potency [5] | Potency [6] | Potency [7] | Potency [8] | Potency [9] | Potency [10] | Potency [11] | Potency [12]

COc1ccc(/C=C/C(N)=O)cc1OC
inactive: Potency [1] | Potency [2] | outcome [3] | Potency [4] | Potency [5] | Potency [6] | Potency [7] | Potency [8] | Potency [9] | Potency [10] | Potency [11] | Potency [12]
